Experimental data from PubChem BioAssay (NCI).
The panel holds about 83,000 compounds, 20% with a hit somewhere; the sample as a whole holds those more often.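 Cells were grown in 96-well plates and exposed to the test compound at a single concentration for 48 hours; results are reported as percent growth, with values below 10 considered active.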 Unmarked numbers belong to inactive results. The source made the active and inactive calls.

How the values were obtained:
Experiment in all cases: NCI-60 one-dose screen, 48 h (100 = growth as untreated, 0 = no growth, -100 = all killed)
Conditions in all cases: 10 µM unless noted
HCT-15 colon = system: HCT-15 colon
HT29 colon = system: HT29 colon
SNB-75 CNS = system: SNB-75 CNS
SNB-19 CNS = system: SNB-19 CNS
PC-3 prostate = system: PC-3 prostate
UACC-62 melanoma = system: UACC-62 melanoma
LOX IMVI melanoma = system: LOX IMVI melanoma
SK-MEL-28 melanoma = system: SK-MEL-28 melanoma
SK-MEL-2 melanoma = system: SK-MEL-2 melanoma
EKVX NSCLC = system: EKVX NSCLC
SN12C renal = system: SN12C renal
UO-31 renal = system: UO-31 renal
TK-10 renal = system: TK-10 renal
ACHN renal = system: ACHN renal
CAKI-1 renal = system: CAKI-1 renal
A498 renal = system: A498 renal
CCRF-CEM leukemia = system: CCRF-CEM leukemia
MOLT-4 leukemia = system: MOLT-4 leukemia
SK-MEL-5 melanoma = system: SK-MEL-5 melanoma
U251 CNS = system: U251 CNS

Row | SMILES | growth (HCT-15 colon) | growth (HT29 colon) | growth (SNB-75 CNS) | growth (SNB-19 CNS) | growth (PC-3 prostate) | growth (UACC-62 melanoma) [%] | growth (LOX IMVI melanoma) | growth (SK-MEL-28 melanoma) [%] | growth (SK-MEL-2 melanoma) | growth (EKVX NSCLC) | growth (SN12C renal) [%] | growth (UO-31 renal) | growth (TK-10 renal) | growth (ACHN renal) | growth (CAKI-1 renal) | growth (A498 renal) | growth (CCRF-CEM leukemia) | growth (MOLT-4 leukemia) | growth (SK-MEL-5 melanoma) [%] | growth (U251 CNS) [%]
1 | CC1=NN(c2nc(-c3ccc(Cl)cc3)c(C#N)c(N3CCOCC3)n2)C(=O)C1 | 89.3% | 94.1% | 56.5% | 94.6% | 98.5% | 13.8 | 75.5% | 33.1 | 87.1% | 88.8% | 88.5 | 71.9% | 117% | 73.6% | 70.1% | 58% | 85.9% | 92.1% | – | –
2 | COc1cc(C)c(C2C(C#N)=C(N)Oc3n[nH]c(-c4cccs4)c32)cc1C(C)C (stereo unspecified) | 96.2% | 98.9% | 86.8% | 103% | 95.3% | 96.1 | 98.6% | 112 | 102% | 97% | 103 | 98.7% | 98.2% | 108% | – | 93% | 81.5% | 79.4% | – | –
3 | C=CC(=O)Nc1cccc(-c2nc(SC)nc(NCc3ccccc3)c2C#N)c1 | 58.4% | 62.2% | 19.6% | 54.8% | 74.8% | 61 | – | 82.4 | 60.8% | 44% | 42.1 | 31.1% | 69.1% | 50.6% | 40.5% | -1.24% (active) | 60.3% | 49.1% | 74 | –
4 | O=c1oc2c(C(F)(F)F)cccc2cc1-c1csc(Nc2ccc(OCCF)cc2)n1 | 17.3% | -11.5% (active) | 19.3% | 27.7% | 21% | – | 19.7% | – | 18% | 38% | – | 40.3% | 59.7% | 23.2% | 12.2% | -9.67% (active) | 5.28% (active) | 15.8% | – | –
5 | CN1CCN(c2ccc3nc(-c4ccc(OCCCCN5CCN(CCCCN6C(=O)c7cccc8cccc(c78)C6=O)CC5)cc4)[nH]c3c2)CC1 | 76.2% | 60.3% | 36.4% | 84.2% | – | 95.4 | – | 24.6 | 79.2% | 78.9% | 73.8 | 16.7% | 88.4% | 89% | 33.1% | 119% | 26.2% | 52% | 69.1 | –
6 | CC[C@@H]1O[C@H](O[C@@H](c2cnc[nH]2)[C@H](NC(=O)c2nc([C@H](CC(N)=O)NC[C@@H](N)C(N)=O)nc(N)c2C)C(=O)N[C@H](C)[C@H](O)[C@H](C)C(=O)N[C@@H](C(=O)NCCc2nc(-c3nc(C(=O)NCCCCN=C(N)N)cs3)cs2)[C@@H](C)O)[C@H](O[C@@H]2O[C@H](CO)[C@H](O)[C@H](OC(N)=O)[C@@H]2O)[C@H](C)[C@@H]1C | 45.1% | 53.9% | – | 45.9% | – | 37.5 | – | 87.6 | 101% | 91.8% | 21.9 | 23.2% | 71.9% | – | – | 78.2% | 80.5% | 46.8% | – | 35.3
7 | CC(C)(CCCN=C(N)Nc1ccc(Cl)cc1)c1ccc(F)cc1 | 67.1% | 12.7% | 60.7% | 67.4% | 52.9% | – | 57.8% | – | 94.6% | 71.7% | – | 58.5% | 72.4% | 67.4% | 74.7% | 77.6% | 53.7% | 37.7% | – | –
8 | O=C(Nc1cccc2[nH]c(C(F)(F)F)nc12)c1ccc(-n2cnnn2)cc1 | 99.1% | 111% | 100% | 94% | – | 34.3 | 102% | 120 | – | – | 108 | 75.9% | 108% | 99.5% | 95.4% | 83.1% | 28.6% | 32.4% | 87.2 | –
9 | Cc1cc(C)c2nc3nc(C)cc(C)c3c(N)c2c1 | 16.4% | 18% | 52.7% | 35.3% | – | 41.8 | 7.77% (active) | 38.7 | 30.4% | 28.1% | 24.9 | -1.17% (active) | 41.4% | 5.3% (active) | 10.4% | 47% | 42.3% | -18.6% (active) | 26.8 | –
10 | Cc1ccc2c(c1)C(=O)/C(=C/c1cccc(OCC(=O)c3ccc(Cl)cc3)c1)CS2 | 81.3% | 87.9% | 87.6% | 93.9% | – | 76.2 | 75.3% | 123 | 58.2% | 91.9% | 88.4 | 71.2% | 93% | 99.6% | 89.2% | 80.4% | -2.6% (active) | 19.1% | – | –
11 | CCCCC[C@H]1C/C=C2/C(=O)C=C[C@@H]2C/C=C\CCCC(=O)O1 | -18.8% (active) | -69.1% (active) | -33.6% (active) | 1.16% (active) | -38.4% (active) | – | -79.1% (active) | – | -75.9% (active) | -18% (active) | – | -96.5% (active) | -59.4% (active) | -91% (active) | 8.56% (active) | -61.1% (active) | -0.835% (active) | -3.81% (active) | – | –
12 | O=C(/C=C/c1ccc(C(F)(F)F)cc1)Nc1ccc(C=C2c3ccccc3C(=O)c3ccccc32)cc1 | 47.4% | 46.5% | 46.6% | 66.5% | – | 52.2 | 76.7% | 60.2 | 25.5% | 53.6% | 89.6 | 72.6% | 70.2% | 74.8% | 56.2% | – | 32.6% | 47.5% | – | –
13 | OC(COc1cccc2ccccc12)CN1CCN(c2ccccc2Cl)CC1 (stereo unspecified) | 99% | 85.7% | 86.7% | 83.4% | – | 93.9 | 92.6% | 112 | 44.6% | 102% | 105 | 85.1% | 100% | 102% | – | 90% | – | 107% | 90.7 | –
14 | CCCN1CCN(c2ccc3nc(-c4ccc5nc(-c6ccc(OCC)cc6)[nH]c5c4)[nH]c3c2)CC1 | -56.5% (active) | -69% (active) | 50.3% | 62% | – | 51.4 | -95% (active) | 48.4 | 78.9% | 59.1% | 61.2 | 87.2% | 69% | 34.6% | 49.3% | 65.6% | -32.4% (active) | -0.259% (active) | 28.9 | –
15 | Cc1cc(Nc2ccc(C)c(Cl)c2)n2nc(C(F)(F)F)nc2n1 | 66.9% | 25.5% | -30.7% (active) | 37.4% | – | 66.9 | – | 82.8 | 60.8% | – | 22.1 | -43.2% (active) | -32.3% (active) | -2.48% (active) | -35.5% (active) | 91.9% | 62% | 74.1% | 75.4 | –
16 | O=C1/C(=C/c2ccc(OCCCOc3ccc(Cl)cc3)cc2)N=C2SCCCN12 | 63.2% | 76% | 84.5% | 78.5% | – | – | 68.3% | – | 98.4% | 47.6% | – | 70.9% | 72.7% | 74.5% | 71.6% | 96.5% | 69.5% | 62.1% | – | –
17 | O=C1C=C(OCC=C(Cl)Cl)C(=O)c2ccccc21 | 64.2% | 82.4% | 50.6% | 98.7% | – | 87 | 28.8% | 104 | 69.8% | 93.3% | 84.5 | 59% | 122% | 64% | 93.4% | 97.7% | 28.7% | 71% | – | –
18 | CC/C=C\C[C@H]1C/C=C2/C(=O)C=C[C@H]2C/C=C\CCCC(=O)O1 | 29.8% | 6.12% (active) | 38.6% | 40.3% | 36% | – | 6.07% (active) | – | 21.4% | 45% | – | 55.5% | 29.6% | -67.7% (active) | 25.2% | 79.5% | -6.1% (active) | 14.3% | – | –
19 | O=C1NC(=S)N[C@H]1CC(=O)n1cnc2ccccc21 | 99.1% | 111% | 69.7% | 102% | – | 93.4 | 88.5% | 111 | 104% | 90.5% | 95.4 | 75.5% | 112% | 95.3% | 88.7% | 80.3% | – | 108% | 99.1 | –
20 | COc1ccc2[nH]cc(-c3noc(C(=O)c4cn(C)c5ccc(F)cc45)n3)c2c1 | 94.4% | 109% | 74.6% | 96% | – | 88.2 | 93.2% | 105 | 94.7% | 76.9% | 93 | 67.9% | – | 88.4% | 81.5% | 95.8% | 99.2% | 95.4% | 92.5 | –
